The list is not random: actives were taken first. Their share in the collection is about 19%.
IL1B secr inh = qHTS for Inhibitors of Inflammasome Signaling: IL-1-beta AlphaLISA Primary Screen | THP-1 LPS/ATP IL-1B secretion, AlphaLISA, 16 h; stronger effect = lower value | activity change, % at 57.5 µM | actives 4.7% (n = 360,000) | AID 743279, 2014; in the data active = activity change below about -50%; inconclusive = mostly about -30% to -49%; note: % is set by controls: 0 for no effect and ±100 for the full control effect
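Secreted IL-1B measured by AlphaLISA bead assay after 16 h compound exposure of THP-1 cells; compounds (final up to 57.5 uM) added 1 h before LPS (250 ng/mL) and ATP (1.25 mM) stimulation; lower signal means less secretion.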
TDP1 cell CPT = qHTS for Inhibitors of human tyrosyl-DNA phosphodiesterase 1 (TDP1): qHTS in cells in presence of CPT; chicken DT40 Tdp1-/-;hTDP1 cells + 20 nM CPT, ATP luminescence, 48 h; Potency, µM (top dose mostly 46.2 µM), for the others: at the top dose activity change, negative = growth inhibition, usual class: inhibitors; actives 12% (n = 420,000); note: potency is the fitted concentration of half-maximal effect; % is set by controls: 0 for no effect and ±100 for the full control effect; nearly all actives have a fitted effect of over 55% in size
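Chicken DT40 Tdp1-/- cells complemented with human TDP1, 400 cells/well, exposed to compounds plus 20 nM camptothecin for at least 48 h at 37 C; viability read as ATP content by CellTiter-Glo luminescence.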
TGFb inhibitor = qHTS for Inhibitors of TGF-b. Potency, µM (doses to about 46.1 µM), without a hit: at the highest dose activity, negative = inhibition, hits mostly inhibitors. actives 1.2% (n = 410,000). HepG2 CAGA-GFP TGF-b/SMAD3 reporter, GFP fluorescence, 18 h; TGF-beta stimulated, 500 pg/mL final; note: potency is the fitted concentration of half-maximal effect; % is set by controls: 0 for no effect and ±100 for the full control effect; nearly all actives have a fitted effect of over 65% in size
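GFP signal (ex488/em500-530) from TGF-beta-stimulated HEPG2 CAGA-GFP cells, 500 pg/mL final, 18 h at 37 degrees C in DMEM plus 1% FBS, normalized to unstimulated and DMSO-stimulated controls.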
TDP1 cell noCPT = qHTS for Inhibitors of human tyrosyl-DNA phosphodiesterase 1 (TDP1): qHTS in cells in absence of CPT; actives 15% (n = 420,000); Potency, µM (titrated, usually from 46.2 µM), for inactives: at the highest dose activity change, negative = growth inhibition, usual class: inhibitors; DT40 Tdp1-/- hTDP1 cells, no CPT, ATP luminescence, 48 h; note: potency is the fitted concentration of half-maximal effect; % is set by controls: 0 for no effect and ±100 for the full control effect; nearly all actives have a fitted effect of over 55% in size
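Luminescent ATP content (CellTiter-Glo) served as the growth readout. Knockout chicken DT40 cells expressing human TDP1 were exposed to compounds without camptothecin for a minimum 48 hr at 37 °C.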
HepG2 tox = qHTS for Inhibitors of TGF-b: Cytotox Counterscreen; Potency, µM (top dose mostly 46.1 µM), without a hit: at the highest dose activity change, negative = cytotoxicity, usual class: cytotoxic; AID 588856, 2011; actives 0.76% (n = 410,000); HepG2 CAGA-GFP viability, ATP luminescence, 18 h; note: potency is the fitted concentration of half-maximal effect
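CellTiter-Glo luminescence gave cytotoxicity after 18 hours at 37 degrees C. The cells were HepG2 CAGA-GFP in 1% FBS DMEM, stimulated with 500 pg/mL TGF-beta after compound addition. %Activity was normalised to no-cell wells (complete cell-killing) and DMSO (no toxicity), and curves were fitted and classified.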
TDP1 inh = qHTS Assay for Inhibitors of Tyrosyl-DNA Phosphodiesterase (TDP1); Tyrosyl-DNA phosphodiesterase 1 (Homo sapiens), Q9NUW8; recombinant TDP1, AlphaScreen DNA substrate cleavage; Potency, µM (highest dose often 130 µM), for the others: top-dose activity change, negative = inhibition, hits mostly inhibitors; actives 0.28% (n = 350,000); note: potency is the fitted concentration of half-maximal effect; % is set by controls: 0 for no effect and ±100 for the full control effect; nearly all actives have a fitted effect of over 40% in size
Target sequence (Q9NUW8 whole entry, looked up): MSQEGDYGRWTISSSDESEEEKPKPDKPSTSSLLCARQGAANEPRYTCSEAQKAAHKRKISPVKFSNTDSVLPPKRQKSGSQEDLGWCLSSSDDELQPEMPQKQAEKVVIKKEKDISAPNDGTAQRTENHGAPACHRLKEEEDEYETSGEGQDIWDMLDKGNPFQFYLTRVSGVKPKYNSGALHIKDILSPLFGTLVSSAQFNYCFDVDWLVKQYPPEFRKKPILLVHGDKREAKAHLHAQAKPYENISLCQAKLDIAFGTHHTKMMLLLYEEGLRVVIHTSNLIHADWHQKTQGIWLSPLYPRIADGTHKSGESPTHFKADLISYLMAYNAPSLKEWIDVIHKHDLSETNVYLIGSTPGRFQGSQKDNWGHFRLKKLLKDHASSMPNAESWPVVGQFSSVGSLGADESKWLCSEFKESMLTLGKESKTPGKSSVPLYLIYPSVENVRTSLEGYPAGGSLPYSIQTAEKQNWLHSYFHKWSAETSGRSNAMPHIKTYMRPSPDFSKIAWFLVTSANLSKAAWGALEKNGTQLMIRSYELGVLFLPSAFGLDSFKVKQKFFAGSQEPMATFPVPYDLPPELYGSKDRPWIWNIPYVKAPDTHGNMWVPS
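Enzyme-compound mixtures sat 15 min at room temperature, followed by a 5 min reaction with 15 nM final substrate and 10 min with AlphaScreen beads. Recombinant human Tdp1 was used at 1 nM final.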
* hit, by the source's call; [ ] = dose if it differs, or a comment. Unless noted, calls come from the whole dose curve; as a rule, active = well fitted curve in the direction sought with a large enough effect; inconclusive = small, poorly fitted or top-dose-only effect, or another doubt; inactive = no such curve, though single readings can be large; an effect the other way counts as inactive or inconclusive.

Screening COc1ccccc1C(=O)Nc1ccccc1OCc1cc(=O)n2c(C)csc2n1 returned TDP1 cell CPT inconclusive, TGFb inhibitor 0.4%, TDP1 cell noCPT 16.4µM*, HepG2 tox 3.9% and TDP1 inh 6.4%.
Screening Cc1cc(NC(=O)C2CCCN(S(=O)(=O)c3cccc4nsnc34)C2)ccc1Br (stereo unspecified) returned TDP1 cell CPT 10.3µM*, TGFb inhibitor -39.3%, TDP1 cell noCPT inconclusive, HepG2 tox -23.4% and TDP1 inh 9.3%.
Screening Cc1ccc(C2C3CN(C(C)C)CC=C3C(C#N)=C(N)C2(C#N)C#N)cc1 (stereo unspecified) returned IL1B secr inh -2.8, TDP1 cell CPT 15.8µM*, TGFb inhibitor 14.7%, TDP1 cell noCPT 12.6µM*, HepG2 tox -3.2% and TDP1 inh 6.8%.
`O=C(CN1c2ccccc2Sc2ccccc21)NNC(=O)Nc1cccc(Cl)c1` gave IL1B secr inh -88.3*, TDP1 cell CPT 23.1µM*, TGFb inhibitor inconclusive, TDP1 cell noCPT 10.3µM* and HepG2 tox -52.8%.
For COc1ccccc1CNC(=O)C(=O)NCCC1CCCCN1S(=O)(=O)c1cccs1 (stereo unspecified) the results were IL1B secr inh inconclusive, TDP1 cell CPT inconclusive, TGFb inhibitor 9.9%, TDP1 cell noCPT inconclusive, HepG2 tox -30.6% and TDP1 inh -0.5%.
Screening Cc1cccc(N(CC(=O)NCCSc2ccc(Cl)cc2)S(C)(=O)=O)c1C returned TDP1 cell CPT inconclusive, TGFb inhibitor 0.0%, TDP1 cell noCPT inconclusive and HepG2 tox -8.5%.
CCOc1ccc2c(c1)S/C(=C\c1cccs1)C(=O)N2 was read as IL1B secr inh 10.5, TDP1 cell CPT inconclusive, TGFb inhibitor 46.1%, TDP1 cell noCPT inconclusive and HepG2 tox -11.5%.
`COc1ccc(OC)c(C2C(C(=O)Nc3ccc(C)cc3)=C(C)Nc3nnnn32)c1` (stereo unspecified) gave TGFb inhibitor 19.0%, HepG2 tox -1.5% and TDP1 inh -1.9%.
COc1ccc(C2C(C#N)=C(C)NC3=C2C(=O)c2ccccc23)cc1 (stereo unspecified) was read as IL1B secr inh -16.7, TDP1 cell CPT inconclusive, TGFb inhibitor 9.9%, TDP1 cell noCPT 25.9µM*, HepG2 tox -3.5% and TDP1 inh 4.8%.
For CNc1cccc(-c2cc(OC)c(OC)c(OC)c2)n1 the results were IL1B secr inh 0.0, TDP1 cell CPT inconclusive, TGFb inhibitor 25.4%, TDP1 cell noCPT inconclusive and HepG2 tox -16.9%.
Screening CCN(CC)CCNC(=O)c1ccc(NC(=O)c2ccc(COc3ccccc3)cc2)cc1 returned IL1B secr inh -19.6, TDP1 cell CPT 23.1µM*, TGFb inhibitor 0.0%, TDP1 cell noCPT -4.7%, HepG2 tox -32.8% and TDP1 inh 5.0%.
CC1=CC(=O)C(C(C)=Nc2ccccc2[N+](=O)[O-])C(=O)O1 (stereo unspecified) was read as IL1B secr inh 6.8, TDP1 cell CPT 8.7%, TGFb inhibitor 3.0%, TDP1 cell noCPT 2.6% and HepG2 tox -3.4%.
Screening C#CCN(C[C@@H]1[C@@H](OC(=O)NCc2ccccc2F)[C@@H](OC(=O)NCc2ccccc2F)Cn2c(=O)n(CCCCCC)c(=O)n21)S(=O)(=O)c1ccc(C)cc1 returned IL1B secr inh inconclusive, TDP1 cell CPT inconclusive, TGFb inhibitor -14.6%, TDP1 cell noCPT 11.6µM* and HepG2 tox -15.5%.
For Cc1ccc(CN=C(Nc2ccccc2)NC2CCCCC2)cc1 the results were IL1B secr inh -87.1*, TDP1 cell CPT 20.6µM*, TGFb inhibitor -18.8%, TDP1 cell noCPT 20.6µM* and HepG2 tox 1.1%.
For COc1cc(C(=O)N2CCN(CCc3ccccn3)CC2)cc(OC)c1OC the results were TDP1 cell CPT 3.4%, TGFb inhibitor 10.3%, TDP1 cell noCPT -17.9%, HepG2 tox -1.5% and TDP1 inh 3.6%.
COCc1ccc(C(=O)Nc2cccc(S(=O)(=O)N(C)c3ccccc3)c2)cc1 was read as IL1B secr inh -13.0, TDP1 cell CPT 18.4µM*, TGFb inhibitor 1.4%, TDP1 cell noCPT 18.4µM*, HepG2 tox -4.1% and TDP1 inh 0.5%.
Screening COc1ccc(-c2cc(NC(C)=O)c3ncc(-c4ccc(OC)c(OC)c4)n3c2)c(OC)c1 returned IL1B secr inh -59.1*, TDP1 cell CPT 23.1µM*, TGFb inhibitor 64.5%, TDP1 cell noCPT 20.6µM* and HepG2 tox -22.7%.
`C#CCN(C[C@@H]1[C@@H](OC(=O)NCc2ccccc2F)[C@@H](OC(=O)NCc2ccccc2F)Cn2c(=O)ccc(=O)n21)S(=O)(=O)c1ccc(C)cc1` gave IL1B secr inh -111.3*, TDP1 cell CPT 4.11µM*, TGFb inhibitor 11.2µM*, TDP1 cell noCPT 2.59µM* and HepG2 tox 12.6µM*.
For Cc1ccc(C(=O)Nc2nnc(S(=O)(=O)N3CCCc4ccccc43)s2)cc1 the results were TDP1 cell CPT -10.9%, TGFb inhibitor inconclusive, TDP1 cell noCPT 15.0%, HepG2 tox -27.3% and TDP1 inh 7.8%.
`CCOC(=O)N1CCN(c2nc3ccc(C(=O)c4ccccc4)cc3n3cnnc23)CC1` gave IL1B secr inh -10.8, TDP1 cell CPT inconclusive, TGFb inhibitor -3.1%, TDP1 cell noCPT inconclusive and HepG2 tox -0.9%.
COc1cccc(C2c3c(ncn(-c4ccccc4OC)c3=N)Oc3ccc4ccccc4c32)c1 (stereo unspecified) was read as TDP1 inh 6.1%.
For O=C(C[n+]1ccccc1)c1ccc(I)cc1 the results were TDP1 cell CPT -19.6%, TGFb inhibitor 3.5%, TDP1 cell noCPT inconclusive and HepG2 tox 4.8%.
Screening CC(C)(C)CNC(=O)C1(C)CCN1C(=O)Cc1ccc(C(C)(C)C)cc1 (stereo unspecified) returned IL1B secr inh -1.5, TDP1 cell CPT inconclusive, TGFb inhibitor -9.8%, TDP1 cell noCPT inconclusive and HepG2 tox -10.5%.

From PubChem BioAssay
